Dicer processing: human Dicer pre-microRNA cleavage inhibition; Q9UPY3; cat-ELCCA pre-miR-21 Dicer processing, chemiluminescence; hits give high values; z-score at 25 µM; 47,000 compounds, 6% hits; AID 1347074; in the data active = z-score above about 3, passing the limit was not always enough;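 also: plate controls were vehicle for no effect and no enzyme for full effect; higher signal means more uncleaved substrate so more Dicer inhibition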
An asterisk follows results filed as active. The entries come from a sample that favours hits as a whole.

SMILES | Dicer processing
O=C(Cn1nnc2sc3c(c2c1=O)CCCC3)Nc1ccc(Cl)cc1 | -0.06
CN(C)CCCN1C(=O)C(O)=C(C(=O)c2cccs2)C1c1ccncc1 (stereo not given) | 1.23
COCCCNC(=S)N/N=C/c1ccc(O)cc1 | -0.81
CC(C)n1nnc(-c2cccc([N+](=O)[O-])c2)n1 | 0.09
CCCCCCn1c(C(C)O)nc2ccccc21 (stereo not given) | -0.51
CCOC(=O)c1oc2cc(O)ccc2c(=O)c1-c1ccc2c(c1)OCCO2 | 2.57
COC(=O)c1sccc1-c1ccc(CN2CCCc3cc(OC)ccc32)o1 | 0.8
Cc1nnc(Nc2ccc(Cl)cc2)s1 | 2.78
Cc1ccccc1-c1noc(CSc2nc(N)cc(=O)[nH]2)n1 | 1.06
O=C(NNC(=O)c1c(F)cccc1F)c1ccc(Oc2ccc(Cl)cc2)nc1 | -0.44
COc1ccc(OC)c(NS(=O)(=O)c2ccc(Br)cc2)c1 | 6.13
CCN1C(=O)C2(/C(=C(/O)c3ccccc3)C(=O)C(=O)N2CCCN(C)C)c2ccccc21 (stereo not given) | 3.56*
CCOC(=O)c1cnn(-c2ncnc3c2cnn3-c2ccccc2)c1N | 0.11
COC(=O)c1cnn(C(=O)Nc2ccccc2)c1C(OC)OC | 1.24
COC(=O)CN(C#N)c1nc(C)cc(OC)n1 | -0.77
Cc1ccc2ccc(C(Nc3ccccn3)c3ccccc3C)c(O)c2n1 (stereo not given) | 0.11
CN(C)c1ccc(C2C(C#N)=C3N=C(N)c4ccccc4N3C3=C2C(=O)CCC3)cc1 (stereo not given) | 3.43*
COC(=O)c1c(NC(=O)C(C)C)sc2c1CCC2 | 0.44
CCCN(CCC)S(=O)(=O)c1cccc(-c2cn3cccc(C)c3n2)c1 | 0.04
CC1CN(c2ccc(Cl)cc2)c2nc3c(c(=O)n(CC(=O)O)c(=O)n3C)n2C1 (stereo not given) | -0.03
Cc1cc(Br)ccc1NCN1C(=O)c2ccccc2C1=O | 9.12
COc1cc2c(=O)n(CCSC(C)(C)C)c(=S)[nH]c2c(OC)c1OC | -0.14
Cc1cccc(N2C(=O)CC(n3ccnc3)C2=O)c1C (stereo not given) | 3.53*
CC1=C(C(=O)Nc2nc3ccccc3s2)C(c2cccc(Br)c2)C2=C(CCCC2=O)N1 (stereo not given) | 3.18*
Cc1cccn2cc(-c3ccc(NS(=O)(=O)c4ccc(Cl)cc4)cc3)nc12 | 5.96*
SMILES | Dicer processing
Cc1cc(C)c(NC(=S)NCc2csc3ccccc23)c(C)c1 | 2.55
CCN(CC)c1nc2ccccc2c(=O)s1 | 3.74*
CCOc1cccc(=O)c2c(C)n(CC(=O)c3ccccc3)c(C)c12 | 1.76
COc1cccc(CN2CCN(CC3CC4C=CC3C4)CC2)c1 (stereo not given) | 1.67
Cc1ccccc1-c1cc(=O)c2cc(Cl)ccc2o1 | 2.17
Fc1ccc(-c2cn3cc(Cc4ccccc4Cl)sc3n2)cc1 | 0.06
O=S(=O)(Cc1noc(-c2ccc(Cl)cc2)n1)c1ccccn1 | -0.29
Cc1ccc(S(=O)(=O)n2c(=O)sc3ccccc32)cc1 | -0.13
CCCSc1ccc([N+](=O)[O-])c(N=C(NC(=O)OC)SC)c1 | -0.95
O=C(NCC1CCCO1)C(=O)Nc1ccccc1 (stereo not given) | 2.18
NNC(=S)Nc1ccccc1Cl | 1.42
CCCCNc1nc(C)nc2c1sc1nc3c(cc12)COC(C)(C)C3 | 2.45
Cc1c(N=Cc2ccccc2O)cc2c(c1[N+](=O)[O-])C(C)(C)CC2(C)C | -0.31
COc1ccc(/C=C2\CN(C)C/C(=C\c3ccc(OC)cc3)C2=O)cc1 | -0.55
CNC(=S)N/N=C(/N)c1ccccn1 | 4.35*
Clc1ccc(CN2CCCN(c3ncnc4scc(-c5ccccc5)c34)CC2)cc1Cl | -0.88
O=C(Nc1nnc(-c2ccc3c(c2)OCO3)s1)c1ccc(Br)cc1 | 1.4
CC[C@H](C)[C@H](NC(=O)OCC1c2ccccc2-c2ccccc21)C(=O)O | 0.52
COc1ccc(Nc2nc(-c3c(C)nc4ccccn34)cs2)cc1 | 3.56*
CN(C)c1ccc(C2C(C#N)=C3N=C(N)c4ccccc4N3C3=C2C(=O)CC(C)(C)C3)cc1 (stereo not given) | 6.9*
CCOC(=O)/C(C#N)=C/c1cc(C(F)(F)F)cc(C(F)(F)F)c1 | -0.42
CC(C)(C)c1ccc(-c2[nH]nc(NS(=O)(=O)c3ccccc3)c2Br)cc1 | -4.57
CC1=NN(c2ccccc2)C(C2=C(C)CCCC2(C)C)C1 (stereo not given) | 3.23*
CCOC(=O)c1c(NC(=S)NC(=O)/C=C/c2ccccc2)sc2c1CCCC2 | -0.48
CCOC(=O)c1nnc(-c2ccc(C(F)(F)F)cc2)o1 | -0.29
SMILES | Dicer processing
Fc1ccc(NCc2ccc3c(c2)OCO3)cc1 | 323
COc1cc(I)c(OC)cc1C | -1.12
C=CCn1c2ccccc2c2nnc(SCC(=O)Nc3cc(C)on3)nc21 | 0.28
O=C(c1ccccc1)c1cc(Cl)ccc1NC(=S)Nc1cccc(Cl)c1 | -0.48
Cc1c(CNC(=O)c2cc3n(n2)C(C(F)(F)F)CC(c2ccc4c(c2)OCO4)N3)cnn1C (stereo not given) | -1.87
COc1ccc(C2CC(=O)C3=C(C2)Nc2ccccc2NC3c2ccc(OC(C)=O)c(OC)c2)cc1 (stereo not given) | 1.56
Clc1ccc(-c2noc(CNC3CCCCC3)n2)cc1 | 1.62
Cn1c(=O)c2c(nc(NCc3ccccc3)n2Cc2ccccc2)n(C)c1=O | 1.2
O=C1NC(c2ccc(Cl)cc2)Nc2sc3c(c21)CCCC3 (stereo not given) | 0.55
CCNC(=O)C(C)NC(=O)OC(C)(C)C (stereo not given) | -0.15
Fc1cc2[nH]c(=S)[nH]c2cc1Cl | 4.18*
COc1ccc(OC)c(NC(=O)CSc2nc3ccccc3nc2N2CCCC2)c1 | 1.38
Cc1nn(-c2ccccc2)c(C)c1C(=O)Oc1ccc(Cl)cc1Cl | 0.09
COc1cc(N/C=C(\C#N)C(=O)NC(C)=O)c(OC)cc1Cl | -0.43
CN(C)S(=O)(=O)c1ccc(C(=O)Nc2nnc(-c3ccc(Br)cc3)s2)cc1 | 3.16*
COc1cccc(NC(=O)Nc2nnc(COc3ccc(F)cc3)s2)c1 | 4.42*
COc1ccc(-c2c(C(F)(F)F)[nH]n3c(=O)cc(C)nc23)cc1 | 2.96
COc1ccccc1Cn1c(=O)sc2ccccc21 | 0.7
O=C(NCc1cccs1)c1cnn2c1NC(c1ccc(Br)cc1)CC2C(F)(F)F (stereo not given) | 5.72*
Cc1cc(C)c(C(=O)CC2(O)C(=O)Nc3ccc(C)cc32)c(C)c1 (stereo not given) | 1.23
CS/C(=N\S(=O)(=O)c1ccccc1)Nc1cccc(SC)c1 | 1.87
CCOC(=O)CSc1nc(C)c2cc(OC)ccc2n1 | 3.57*
COc1ccc(NS(=O)(=O)c2c(C)noc2C)c(OC)n1 | -0.04
CCOC(=O)c1c(CS(=O)(=O)Cc2ccc(Cl)cc2)oc2c(F)c(F)c(F)c(F)c12 | 1.43
C(=C\c1ccccc1)/CN1CCN(C/C=C/c2ccccc2)CC1 | -1.6
O=C(Nc1ccc2c(c1)OCCO2)Nc1nnc(C2CC2)s1 | 2.11
Cc1ccc(-c2c(C#N)c(N)nc(C)c2-c2ccccc2)o1 | 0.96
Cc1ccc(S(=O)(=O)n2nc(-c3ccc(Cl)cc3)nc2N)cc1 | 3.18*
Cn1c(C2CC(=O)N(c3ccccc3)C2)nc2ccccc21 (stereo not given) | -0.05
